According to PubChem BioAssay AID743311 (Broad Institute, 2014):
Potency and affinity values are given separately. Calls of active or inactive are those of the source. A call without a number means that no potency is given here. The rule behind the calls is not given here.

Assay: HepG2 cell cytotoxicity, dose response, cytotoxicity control, plate reader, dry powder, set 6 (AID 743311)
Conditions: series mostly up to 26 µM
For `Cc1cc2ncn(CCOc3ccccc3)c2cc1C`, the outcome was “inactive”. For `Cc1ccc(C(C)C)c(OCCn2c(NC#N)nc3ccccc32)c1`, the outcome was “inactive”. With `Cc1ccccc1OCCn1cnc2ccccc21` the outcome was “inactive”. In the case of `CSc1nc2ccccc2n1CCOc1cc(C)ccc1C(C)C`, the outcome is reported as “inactive”. With `c1ccc2c(c1)ncn2CCOc1ccc2c(c1)CCC2` the outcome was “inactive”. For `COc1ccc(OCCn2cnc3ccccc32)cc1`, the outcome was “inactive”. With `Clc1ccc(OCCn2cnc3ccccc32)cc1` the outcome was “inactive”. For `Cc1ccc(OCCn2cnc3ccccc32)c(C(C)C)c1`, the outcome was “inactive”. For `CC(C)Oc1ccc(OCCn2cnc3ccccc32)cc1`, the outcome was “inactive”. For `Fc1ccc(OCCn2c(=S)[nH]c3ccccc32)cc1`, the outcome was “inactive”. With `COc1ccccc1OCCn1c(=S)[nH]c2ccccc21` the outcome was “inactive”. For `COc1cccc(OCCn2cnc3ccccc32)c1`, the outcome was “inactive”. For `CCCc1nc2ccccc2n1CCOc1ccccc1`, the outcome was “inactive”. In the case of `COc1ccccc1OCCn1c(SC)nc2ccccc21`, the outcome is reported as “inactive”. With `CC(C)(C)c1ccc(OCCn2cnc3ccccc32)cc1` the outcome was “inactive”. In the case of `Cc1cccc(OCCn2c(=S)[nH]c3ccccc32)c1`, the outcome is reported as “inactive”. With `Cc1ccc(C(C)C)c(OCCn2c(=S)[nH]c3ccccc32)c1` the outcome was “inactive”. With `Fc1cccc2c1[nH]c(=S)n2CCOc1ccccc1` the outcome was “inactive”. With `Cc1cccc(OCCn2cnc3ccccc32)c1` the outcome was “inactive”. In the case of `Cc1ccc2c(c1)[nH]c(=S)n2CCOc1ccccc1`, the outcome is reported as “inactive”.
